# Assay outcomes from PubChem BioAssay.
# GLP1R cytotox: cytotoxicity in counter-screen for GLP-1R inverse agonists | HEK293 cAMP-luciferase reporter cells, luminescence, 24 h | Potency, µM (titrated, usually from 38.3 µM), for the others: at the highest dose activity change, negative = inhibition, actives largely listed as inhibitors | 0.13% of 410,000 active | AID 624418;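 further: loss of luciferase light is scored as toxicity; potency means the concentration at half of the fitted maximal effect; on the % scale 0 is the no-effect control and ±100 the full control effect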
#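 Compound-treated cells are incubated 24 hr at 37 deg C under 5% CO2 after a 12 hour attachment period, then luciferase detection reagent is added and luminescence is measured following 12 min at room temperature; lowered signal indicates toxicity.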
# TRPML1 ag: agonists of human TRPML1 channel | Q9GZU1 | TRPML1-expressing cells, Ca2+ dye fluorescence, FDSS | activation, % (concentration not given with the values) | 0.12% of 410,000 active | AID 624414; in the data active means activation above about 50%; inconclusive means mostly about 30% to 49%; further: 0% is about no effect
# Target sequence (Q9GZU1 whole entry, looked up): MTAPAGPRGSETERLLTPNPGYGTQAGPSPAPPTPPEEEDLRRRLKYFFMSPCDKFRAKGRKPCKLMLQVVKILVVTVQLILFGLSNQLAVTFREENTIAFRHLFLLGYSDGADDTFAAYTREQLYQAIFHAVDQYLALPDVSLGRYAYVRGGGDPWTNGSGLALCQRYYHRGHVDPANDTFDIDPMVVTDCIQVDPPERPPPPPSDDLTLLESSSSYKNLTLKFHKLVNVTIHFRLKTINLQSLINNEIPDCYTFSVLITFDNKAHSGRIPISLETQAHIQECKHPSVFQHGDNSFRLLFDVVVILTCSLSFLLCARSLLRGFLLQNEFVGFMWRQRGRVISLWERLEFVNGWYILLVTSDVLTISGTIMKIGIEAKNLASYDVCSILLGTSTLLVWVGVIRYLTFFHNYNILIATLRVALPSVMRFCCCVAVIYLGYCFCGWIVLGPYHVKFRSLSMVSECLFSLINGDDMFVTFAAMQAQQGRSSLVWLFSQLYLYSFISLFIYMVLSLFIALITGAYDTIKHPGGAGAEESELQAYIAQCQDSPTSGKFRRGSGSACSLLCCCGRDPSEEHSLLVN
#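 Calcium fluorescence on an FDSS kinetic reader gave the read-out. Tet-induced TRPML1-DL cells were plated overnight, dye-loaded (Ca8 with quencher, 45-90 min, room temperature, dark), then read 110 s after compound addition, and again 110 s after 4uM final 54-4 (EC80).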
# TRHR enhancer: allosterically enhances the human TRH receptor; TRHR cells, fluo-8 calcium fluorescence, EC20 TRH enhancement; P34981; 0.66% of 360,000 active; enhancement, % at 2 µM; in the data active means enhancement above about 30%; further: 0% is about no effect
#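 TRHR-expressing cells loaded with fluo-8 calcium dye were read kinetically (ex 480/em 530) during compound addition, then stimulated with an EC20 of TRH (10 nM final). Enhancement of the Gq-mediated intracellular calcium response was scored.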
# PTHR1 ag: PTHR1 (human) receptor agonism | Q03431 | HEK293 GP2 PTHR1 cells, GloSensor cAMP luminescence, 1 h | Potency, µM (titrated, usually from 115 µM), for the others: at the highest dose activation, most hits filed as activators | 0.075% of 410,000 active; further: potency means the concentration at half of the fitted maximal effect; nearly all actives have a fitted effect of over 55% in size
#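 HEK-293-derived GP2 cells expressing PTHR1 and a GloSensor cAMP reporter, 3,000/well, plated overnight, given luciferin plus IBMX (each 0.5 mM as added) for 1 h at 37 °C, then compound for 1 h at 37 °C. Luminescence was read after 15 min at room temperature.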
# TRPML1 inh: inhibitors of human TRPML1 channel; Q9GZU1; TRPML1-inducible cells, Ca2+ dye fluorescence, FDSS; stronger effect = lower value; inhibition of EC80 agonist-evoked calcium signal; activity change, negative = inhibition, % (test concentration not listed); 0.02% of 390,000 active; AID 624415; in the data active means activity change below about -50%; inconclusive means between about -30% and that limit;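 further: stimulus is agonist 54-4 at its EC80 concentration; on the % scale 0 is the no-effect control and ±100 the full control effect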
#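 Calcium fluorescence in TRPML1-DL cells induced overnight with Tet: a 110 s read after compound pin addition, then a 110 s antagonist read after challenge with 54-4 at 4 uM final (EC80).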
# TRHR agonist: activates the human TRH receptor. P34981. TRHR cells, calcium flux fluo-8, FDSS agonist mode. 0.18% of 360,000 active. activation, % at 2 µM; in the data active means activation above about 30%; further: 0% is about no effect
#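 Steps: seed TRHR cells overnight; add fluo-8 no-wash Ca dye, RT 30 min–1.5 h; record 10 s baseline; pin-transfer compounds; monitor fluorescence 1 cycle/s for the agonist window. Calcium increases flag candidate agonists.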
# Starred values were filed as active, the others as inactive; i = inactive; ? = inconclusive; · = not tested or not shown; ! = repeats disagree; [ ] = remark or other dose. Rows were chosen to be rich in hits. Some 0.93% of all compounds tested hit in one or more screens of this group. Unless noted, the call rests on the fitted dose curve; in most records, active means well fitted curve in the direction sought with a large enough effect; inconclusive means small, poorly fitted or top-dose-only effect, or another doubt; inactive means no such curve, though single readings can be large; an effect the other way counts as inactive or inconclusive.
SMILES,GLP1R cytotox,TRPML1 ag,TRHR enhancer,PTHR1 ag,TRPML1 inh,TRHR agonist
O=S(=O)(c1ccc2ccccc2c1)N1CCCCCC1,13%,0,31*,-31%,10,-1
COC(=O)c1ccc(N=C2SCC(=O)N2C)cc1,-4%,0,37*,i,-6,0
COc1cc2c(cc1OC)C(C(=O)Nc1ccccn1)C(c1cccnc1)N(C)C2=O (centres undefined),-8%,1,2,i,-52*,0
COc1ccccc1C=NN=C(NN=Cc1ccccc1OC)NN=Cc1ccccc1OC,5µM*,0,·,i,-7,·
O=C(C[n+]1ccnc2ccccc21)c1ccc(Br)cc1,·,-1,·,·,·,·
c1ccc(-c2csc(Nc3cccnc3)n2)nc1,-19%,1,10,-32%[57.5 µM],-4,-1
COc1cc2nc(N(C)C)nc(NC3CCN(C)CC3)c2cc1OC,·,0,·,·,·,·
Clc1ccc(-c2nnc3sc(-c4ccc(Br)o4)nn23)c(Cl)c1,7%,-1,-3,i,0,0
Clc1cccc(OCCCCCN2CCOCC2)c1,0%,0,-10,i,-2,1
Cc1ccc(C(=O)Nc2cccc(N3C(=O)C4CCC(C)CC4C3=O)c2)cc1 (centres undefined),4%,2,33*,-27%,22,0
CC(C)(C)OC(=O)NS(=O)(=O)NOCc1ccccc1,·,-1,·,·,·,·
C=C1Nc2ccccc2C(=O)N1c1ccc(C(=O)N2CCN(C(=O)c3ccco3)CC2)cc1,·,0,·,·,·,·
Cc1sc2ncn(CC(=O)NCCCC(=O)N3CCN(Cc4ccc5c(c4)OCO5)CC3)c(=O)c2c1C,19%[7.66 µM],0,31*,-33%,10,0
CCN1/C(=C/c2ccc3cccc(C)c3[n+]2CC)Sc2ccccc21,?,58*,·,-9%[57.5 µM],-11,·
[O-][N+]12CCCc3cccc(c31)CCC2,·,3,·,·,·,·
Cc1ccc(-c2csc(Nc3ccc(C(=O)O)cc3)[n+]2Cc2ccccc2)cc1,8%,0,33*,-20%,0,0
C1=Nc2ccccc2/C1=C/c1c[nH]c2ccccc12,·,2,·,·,·,·
CCOC(=O)CC1COc2ccccc2N1C(=O)c1cccc([N+](=O)[O-])c1 (centres undefined),2%,1,31*,-15%,-11,0
Cc1ccc(S(=O)(=O)CCC(=O)c2ccc(O)cc2O)cc1,?,0,-1,-36%,4,0
CCc1ccc(NC(=S)N2CCCC2)cc1,7%,0,-9,i,-4,0
CN1CCc2c(sc3c2C(=O)NC(c2ccc(OC(=O)c4ccc(C(C)(C)C)cc4)cc2)N3)C1 (centres undefined),40%,?,9,-12%,-5,121*
Cc1cccc(C(=O)NNC(=S)NC(=O)c2cccs2)c1,?,66*,-7,i,2,20
c1cncc(-c2nc(NCc3ccc4c(c3)OCO4)c3ccccc3n2)c1,-10%,1,32*,-12%,-3,2
CC(C)(C)OC(=O)Cc1nnc(C(C(=O)OCc2ccccc2)c2ccccc2)o1 (centres undefined),·,·,0,·,·,1
O=C(NCCNC(=O)c1ccc(Br)o1)c1ccc(Br)o1,-3%,-1,38*,i,14,3
COC(=O)c1cc2n(n1)CCN(Cc1ccc(C)cc1)C2=O,-6%,-1,8,i,4,0
CCCCCC[n+]1ccccc1/C=C/c1ccc(N(C)C)cc1,-17%,69*,·,-93%,-1,·
COC(=O)c1ccc(NC(=O)c2ccccc2OCC(=O)Nc2ccc(Br)cc2)cc1,·,0,·,·,·,·
O=C(CC1SC(=O)N(c2ccccc2)C1=O)Nc1ccccc1 (centres undefined),-1%,0,-5,-31%,-3,0
